Laboratory results published in PubChem BioAssay (NCI).
About 83,000 compounds went through this panel and 20% of them were active in at least one assay; those are over-represented in the sample as a whole.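 Values shown are percent growth following 48 h exposure of cells in 96-well plates to a single concentration of compound; below 10 was considered active.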 Calls of active or inactive are those of the source.

Tested on: ACHN renal
Assay: NCI-60 one-dose screen, 48 h (100 = growth as untreated, 0 = no growth, -100 = all killed)
Settings: 10 µM unless noted

| Compound | growth |
| --- | --- |
| COc1ccc(C(O)c2cc3c(N)c(C(=O)Nc4cccc(OC)c4)sc3nc2C)cc1 (stereo unspecified) | 27% (inactive) |
| CCN(CC)S(=O)(=O)c1cccc([N+](=O)[O-])c1 | 109% (inactive) |
| CCOC(=O)C1CC(=O)c2cc(OC)c(OC)cc2C1 (stereo unspecified) | 107% (inactive) |
| c1ccc(CCSc2ncnc3nc[nH]c23)cc1 | 90.7% (inactive) |
| O=S(=O)(NCCCNc1nccc(-c2c(-c3ccccc3)nc3occn23)n1)c1ccc(Cl)cc1 | 58.3% (inactive) |
| Cc1nc2sc(C(=O)Nc3ccccc3)c(N)c2cc1C(=O)c1ccc(C(F)(F)F)cc1 | 80% (inactive) |
| Nc1ncc(C#Cc2cncc(NC(=O)c3cccc(C(F)(F)F)c3)c2)c2cccnc12 | 55.1% (inactive) |
| CCCCCCCCCCCCCCCC(=O)OC[C@@]1(O)C[C@@]23CC[C@@H]4C(C)(C)CCC[C@@]4(C)[C@@H]2CC[C@H]1C3 | 106% (inactive) |
| CC1(C)CN(c2cnc(C(=O)Nc3cc(F)cc4cccnc34)cn2)CCN1 | 31.3% (inactive) |
| O=S(=O)(NCCCNc1nccc(-c2c(-c3ccc(F)c(O)c3)nc3sccn23)n1)c1ccc(F)cc1 | 6.06% (active) |
| CC1(C)CN(Cc2ccccc2)CCN1Cc1ccccc1 | 109% (inactive) |
| COc1ccc(Cn2nc(-c3ccccc3)c3c2CCc2cnoc2-3)cc1 | 81.4% (inactive) |
| O=C(Nc1ccc2ncnc(Nc3ccc(Oc4cccc(F)c4)c(Cl)c3)c2c1)c1ccc(CN2CCOCC2)cc1 | 17.5% (inactive) |
| O=C1/C(=C/c2ccc(O)cc2)COc2ccc(-c3ccccc3)cc21 | 86% (inactive) |
| CCCCc1ccc(Nc2nnc(SCC(=O)NC(=O)NCC)s2)cc1 | 101% (inactive) |
| Fc1ccccc1CSc1ncnc2nc[nH]c12 | 107% (inactive) |
| COc1ccc(-c2cnnc3c(-c4cccc(C(F)(F)F)c4)cnn23)cc1 | 14.9% (inactive) |
| CC(=O)Nc1ccc(C(=O)Nc2cc(-c3ccccc3)ccc2N)cc1 | 54.8% (inactive) |
| Cc1ccc(C2CC(c3cccc(Nc4ccncc4)c3)=NN2c2ccc(Cl)cc2)cc1 (stereo unspecified) | -100% (active) |

| Compound | growth |
| --- | --- |
| CC(C)[N+](C)(CCOC(COc1ccccc1)COc1ccccc1)C(C)C | 105% (inactive) |
| FC(F)(F)c1cccc(Oc2ccc(Nc3ncnc4ccc(OCCCN5CCOCC5)cc34)cc2Cl)c1 | 23.9% (inactive) |
| COc1ccc(/C=C2\COc3ccc(-c4ccccc4)cc3C2=O)cc1O | 47.3% (inactive) |
| Cc1ccccc1-c1cc(Cc2ccc(F)cc2)c(=O)[nH]n1 | 105% (inactive) |
| CC(=O)N1N=C(c2cccc(Nc3ccncc3)c2)CC1c1ccccc1 (stereo unspecified) | 94.6% (inactive) |
| COc1cccc(/C=C2\COc3ccc(-c4ccccc4)cc3C2=O)c1 | 46.8% (inactive) |
| O=C1NC(=S)NC(=O)C1=Cc1cccc(C=C2C(=O)NC(=S)NC2=O)c1 | 113% (inactive) |
| Cc1ccc(/C=C/C(=O)c2ccc(N)cc2)c(C)c1 | 39.3% (inactive) |
| FC(F)(F)Oc1cccc(-c2cc(NCCCCCCNc3cc(-c4cccc(OC(F)(F)F)c4)nc4ccc(N5CCCC5)cc34)c3cc(N4CCCC4)ccc3n2)c1 | -15.6% (active) |
| CS(=O)(=O)c1ccc(-c2cc3c(oc2=O)-c2ccccc2OC3O)cc1 (stereo unspecified) | 98.6% (inactive) |
| O=C1c2cccnc2C(=O)c2nc3cc(N4CCN(C5CC5)CC4)ccc3nc21 | -35.1% (active) |
| CN1CCN(CCCOc2ccc3ncnc(Nc4ccc(Oc5cccc(C(F)(F)F)c5)c(Cl)c4)c3c2)CC1 | -37.5% (active) |
| COc1cc(/C=N/NC(=O)c2ccccc2Nc2cccc(C(F)(F)F)c2)ccc1O | 103% (inactive) |
| COc1ccc(/C=C/C(=O)c2ccc(Nc3ncnc4ccccc34)cc2)cc1OC | 88.8% (inactive) |
| COc1cc(C2CC(c3cccc(Nc4ccncc4)c3)=NN2c2ccccc2)cc(OC)c1OC (stereo unspecified) | 65.6% (inactive) |
| COc1cccc(CCC(=O)c2cc3c(N)c(C(=O)Nc4cccc(Cl)c4C)sc3nc2C)c1 | 32.2% (inactive) |
| COc1ccc(-c2nc(N/N=C/c3ccco3)nc(N3CCOCC3)c2C#N)cc1 | 78.3% (inactive) |
| COc1ccc(C(=O)c2cc3c(N)c(C(=O)Nc4cccc5ccccc45)sc3nc2C)cc1 | 30.5% (inactive) |
| C#CCn1cc(C=C2C(=O)NC(=S)NC2=O)c2cc(Cl)ccc21 | -25.2% (active) |

Tested on: CAKI-1 renal
Assay: as above
Settings: 10 µM unless noted

| Compound | growth |
| --- | --- |
| COc1ccc(C(O)c2cc3c(N)c(C(=O)Nc4cccc(OC)c4)sc3nc2C)cc1 (stereo unspecified) | 24.4% (inactive) |
| CCN(CC)S(=O)(=O)c1cccc([N+](=O)[O-])c1 | 91.3% (inactive) |
| CCOC(=O)C1CC(=O)c2cc(OC)c(OC)cc2C1 (stereo unspecified) | 120% (inactive) |
| c1ccc(CCSc2ncnc3nc[nH]c23)cc1 | 86.7% (inactive) |
| O=S(=O)(NCCCNc1nccc(-c2c(-c3ccccc3)nc3occn23)n1)c1ccc(Cl)cc1 | 62% (inactive) |
| Cc1nc2sc(C(=O)Nc3ccccc3)c(N)c2cc1C(=O)c1ccc(C(F)(F)F)cc1 | 83.6% (inactive) |
| Nc1ncc(C#Cc2cncc(NC(=O)c3cccc(C(F)(F)F)c3)c2)c2cccnc12 | 68.6% (inactive) |
| CCCCCCCCCCCCCCCC(=O)OC[C@@]1(O)C[C@@]23CC[C@@H]4C(C)(C)CCC[C@@]4(C)[C@@H]2CC[C@H]1C3 | 74.2% (inactive) |
| CC1(C)CN(c2cnc(C(=O)Nc3cc(F)cc4cccnc34)cn2)CCN1 | 62.4% (inactive) |
| O=S(=O)(NCCCNc1nccc(-c2c(-c3ccc(F)c(O)c3)nc3sccn23)n1)c1ccc(F)cc1 | 8.16% (active) |
| CC1(C)CN(Cc2ccccc2)CCN1Cc1ccccc1 | 102% (inactive) |
| COc1ccc(Cn2nc(-c3ccccc3)c3c2CCc2cnoc2-3)cc1 | 66.3% (inactive) |
| O=C(Nc1ccc2ncnc(Nc3ccc(Oc4cccc(F)c4)c(Cl)c3)c2c1)c1ccc(CN2CCOCC2)cc1 | 24.4% (inactive) |
| O=C1/C(=C/c2ccc(O)cc2)COc2ccc(-c3ccccc3)cc21 | 132% (inactive) |
| CCCCc1ccc(Nc2nnc(SCC(=O)NC(=O)NCC)s2)cc1 | 115% (inactive) |
| Fc1ccccc1CSc1ncnc2nc[nH]c12 | 103% (inactive) |
| COc1ccc(-c2cnnc3c(-c4cccc(C(F)(F)F)c4)cnn23)cc1 | -31.8% (active) |
| CC(=O)Nc1ccc(C(=O)Nc2cc(-c3ccccc3)ccc2N)cc1 | 47.5% (inactive) |
| Cc1ccc(C2CC(c3cccc(Nc4ccncc4)c3)=NN2c2ccc(Cl)cc2)cc1 (stereo unspecified) | -94.7% (active) |

| Compound | growth |
| --- | --- |
| CC(C)[N+](C)(CCOC(COc1ccccc1)COc1ccccc1)C(C)C | 105% (inactive) |
| FC(F)(F)c1cccc(Oc2ccc(Nc3ncnc4ccc(OCCCN5CCOCC5)cc34)cc2Cl)c1 | 35.6% (inactive) |
| COc1ccc(/C=C2\COc3ccc(-c4ccccc4)cc3C2=O)cc1O | 126% (inactive) |
| Cc1ccccc1-c1cc(Cc2ccc(F)cc2)c(=O)[nH]n1 | 54.4% (inactive) |
| CC(=O)N1N=C(c2cccc(Nc3ccncc3)c2)CC1c1ccccc1 (stereo unspecified) | 77.2% (inactive) |
| COc1cccc(/C=C2\COc3ccc(-c4ccccc4)cc3C2=O)c1 | 50.8% (inactive) |
| O=C1NC(=S)NC(=O)C1=Cc1cccc(C=C2C(=O)NC(=S)NC2=O)c1 | 93.9% (inactive) |
| Cc1ccc(/C=C/C(=O)c2ccc(N)cc2)c(C)c1 | 84.1% (inactive) |
| FC(F)(F)Oc1cccc(-c2cc(NCCCCCCNc3cc(-c4cccc(OC(F)(F)F)c4)nc4ccc(N5CCCC5)cc34)c3cc(N4CCCC4)ccc3n2)c1 | 5.91% (active) |
| CS(=O)(=O)c1ccc(-c2cc3c(oc2=O)-c2ccccc2OC3O)cc1 (stereo unspecified) | 75.4% (inactive) |
| O=C1c2cccnc2C(=O)c2nc3cc(N4CCN(C5CC5)CC4)ccc3nc21 | -5.27% (active) |
| CN1CCN(CCCOc2ccc3ncnc(Nc4ccc(Oc5cccc(C(F)(F)F)c5)c(Cl)c4)c3c2)CC1 | 0.55% (active) |
| COc1cc(/C=N/NC(=O)c2ccccc2Nc2cccc(C(F)(F)F)c2)ccc1O | 116% (inactive) |
| COc1ccc(/C=C/C(=O)c2ccc(Nc3ncnc4ccccc34)cc2)cc1OC | 75.6% (inactive) |
| COc1cc(C2CC(c3cccc(Nc4ccncc4)c3)=NN2c2ccccc2)cc(OC)c1OC (stereo unspecified) | 43.6% (inactive) |
| COc1cccc(CCC(=O)c2cc3c(N)c(C(=O)Nc4cccc(Cl)c4C)sc3nc2C)c1 | 20.5% (inactive) |
| COc1ccc(-c2nc(N/N=C/c3ccco3)nc(N3CCOCC3)c2C#N)cc1 | 59% (inactive) |
| COc1ccc(C(=O)c2cc3c(N)c(C(=O)Nc4cccc5ccccc45)sc3nc2C)cc1 | 20.9% (inactive) |
| C#CCn1cc(C=C2C(=O)NC(=S)NC2=O)c2cc(Cl)ccc21 | 9.84% (active) |
